SRC3 TRFRET art: flags TR-FRET format artefacts in PPARgamma SRC-3 recruitment agonist screen; AID 1048; TR-FRET ratio at 8 µM; 99,000 tested, 0.39% active; TR-FRET artefact counter-screen, PPARgamma/SRC-3 format; hits give high values; in the data active = TR-FRET ratio above about 2000
PPARg SRC-2 ag: PPARgamma-driven SRC-2 recruitment agonism. 200,000 tested, 0.34% active. PPARgamma LBD-SRC-2 recruitment, biochemical. activation, % at 8 µM
SRC1 TRFRET art: flags TR-FRET format artefacts in PPARgamma SRC-1 recruitment agonist screen | TR-FRET detection artefact counter-screen, emission ratio; hits give high values | TR-FRET ratio at 8 µM | 99,000 tested, 0.34% active | AID 1051; in the data active = TR-FRET ratio above about 2300
TR-FRET SRC-2 ct: flags TR-FRET format artefacts in PPARgamma SRC-2 recruitment agonist screen; TR-FRET artefact counter-screen; hits give high values; AID 1049; 200,000 tested, 0.4% active; TR-FRET ratio at 8 µM; in the data active = TR-FRET ratio above about 2000
PPARg SRC-1 ag: agonists of human PPARgamma SRC-1 coactivator recruitment | P37231 | PPARgamma-SRC-1 coactivator recruitment biochemical assay | activation, % at 8 µM | 200,000 tested, 0.41% active | AID 631; in the data active = activation above about 19%
PPARg SRC3 recr: promotes SRC-3 coactivator recruitment by human PPARgamma | P37231 | biochemical PPARgamma/SRC-3 coactivator recruitment assay | activation, % at 8 µM | 200,000 tested, 0.26% active; in the data active = activation above about 23%
PPARg SRC2 conf: human PPARgamma SRC-2 recruitment agonism, confirmation; shares compounds with PPARg SRC3 recr; 790 tested, 52% active; AID 1297; biochemical SRC-2 recruitment by PPARgamma; activation, % at 8 µM
PPARg SRC1 conf: confirmation of agonists of SRC-1 recruitment by human PPARgamma; shares compounds with PPARg SRC3 recr; PPARgamma–SRC-1 coactivator recruitment biochemical assay; activation, % at 8 µM; 790 tested, 43% active; AID 1300; in the data active = activation above about 20%
PPARg SRC3 conf: confirmation of agonists of SRC-3 recruitment by human PPARgamma; activation, % at 8 µM; shares compounds with PPARg SRC3 recr; biochemical PPARgamma-SRC-3 coactivator recruitment, agonist mode; 790 tested, 29% active; in the data active = activation above about 24%
Target sequence (P37231 whole entry, looked up): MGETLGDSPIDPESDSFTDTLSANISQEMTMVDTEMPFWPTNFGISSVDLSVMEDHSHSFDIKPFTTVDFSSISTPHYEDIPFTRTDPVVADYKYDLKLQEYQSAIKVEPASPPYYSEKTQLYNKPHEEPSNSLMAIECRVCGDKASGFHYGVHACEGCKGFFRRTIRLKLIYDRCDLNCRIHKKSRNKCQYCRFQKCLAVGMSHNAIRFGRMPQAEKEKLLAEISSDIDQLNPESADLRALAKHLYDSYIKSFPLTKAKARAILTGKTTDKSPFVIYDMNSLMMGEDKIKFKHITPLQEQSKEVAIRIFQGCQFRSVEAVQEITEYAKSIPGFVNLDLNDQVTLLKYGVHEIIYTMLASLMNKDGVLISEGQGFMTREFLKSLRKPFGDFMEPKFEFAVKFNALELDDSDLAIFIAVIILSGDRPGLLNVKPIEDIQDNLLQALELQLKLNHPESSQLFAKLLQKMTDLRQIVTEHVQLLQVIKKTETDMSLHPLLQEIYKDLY
Target sequence (Q9Y6Q9 whole entry, looked up): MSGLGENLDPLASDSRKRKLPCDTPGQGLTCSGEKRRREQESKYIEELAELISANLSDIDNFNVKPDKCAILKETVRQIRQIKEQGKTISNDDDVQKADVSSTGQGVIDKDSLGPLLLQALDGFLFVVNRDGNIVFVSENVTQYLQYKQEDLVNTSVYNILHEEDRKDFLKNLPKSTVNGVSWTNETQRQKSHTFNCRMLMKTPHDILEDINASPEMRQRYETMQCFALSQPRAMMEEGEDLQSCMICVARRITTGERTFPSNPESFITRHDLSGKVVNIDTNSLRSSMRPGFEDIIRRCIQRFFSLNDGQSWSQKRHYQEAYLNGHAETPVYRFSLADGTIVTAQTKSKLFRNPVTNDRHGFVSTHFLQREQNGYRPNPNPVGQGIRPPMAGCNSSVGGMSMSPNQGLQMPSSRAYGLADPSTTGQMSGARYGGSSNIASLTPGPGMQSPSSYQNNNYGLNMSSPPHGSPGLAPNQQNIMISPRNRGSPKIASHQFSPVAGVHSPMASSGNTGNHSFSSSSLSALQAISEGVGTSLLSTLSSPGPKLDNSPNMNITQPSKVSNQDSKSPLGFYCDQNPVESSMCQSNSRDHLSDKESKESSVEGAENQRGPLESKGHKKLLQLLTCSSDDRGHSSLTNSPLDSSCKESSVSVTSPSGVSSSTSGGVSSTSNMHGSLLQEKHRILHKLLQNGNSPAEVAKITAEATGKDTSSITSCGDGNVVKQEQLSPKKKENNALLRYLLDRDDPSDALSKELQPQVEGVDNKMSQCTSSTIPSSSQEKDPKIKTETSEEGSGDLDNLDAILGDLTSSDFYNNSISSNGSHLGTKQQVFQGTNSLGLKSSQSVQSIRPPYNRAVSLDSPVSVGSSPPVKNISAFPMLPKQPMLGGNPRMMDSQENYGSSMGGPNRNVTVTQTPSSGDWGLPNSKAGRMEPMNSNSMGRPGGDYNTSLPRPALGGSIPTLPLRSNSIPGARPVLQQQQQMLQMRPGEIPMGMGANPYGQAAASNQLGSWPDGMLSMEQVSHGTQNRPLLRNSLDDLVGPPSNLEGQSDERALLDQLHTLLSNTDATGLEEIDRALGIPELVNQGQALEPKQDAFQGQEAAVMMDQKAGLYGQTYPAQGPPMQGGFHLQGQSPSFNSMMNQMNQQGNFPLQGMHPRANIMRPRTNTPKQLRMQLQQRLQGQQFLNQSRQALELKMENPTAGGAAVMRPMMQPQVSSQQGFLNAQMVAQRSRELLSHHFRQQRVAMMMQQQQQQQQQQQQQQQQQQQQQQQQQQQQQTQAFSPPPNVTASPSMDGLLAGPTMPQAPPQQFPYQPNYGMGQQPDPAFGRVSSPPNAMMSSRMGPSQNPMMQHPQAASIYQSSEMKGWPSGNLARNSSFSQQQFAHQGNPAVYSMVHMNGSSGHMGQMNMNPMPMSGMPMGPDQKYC
Of the large screens only hits and unclear results are named; the others gave an inactive call (follow-up assays come after a bar, where shown). In the library only some 0.84% were active in any assay of this set; here they are far more common. Cut-off read from the data, not from the text of the source, unless noted: active = activation above about 22%; inactive = the rest.

CCCCCCN1C=CC(=C/C=C(\C#N)C(=O)OCC)C=C1	PPARg SRC-1 ag 21 (no result: SRC3 TRFRET art, SRC1 TRFRET art) | PPARg SRC2 conf inactive | PPARg SRC1 conf inactive | PPARg SRC3 conf inactive
COc1ccc(F)cc1C(=O)C1CCCN(Cc2c(C)n(C)n(-c3ccccc3)c2=O)C1 (stereo unspecified)	none
Cc1cccc(N2C(=O)CC(Sc3nc(C)cc(C)n3)C2=O)c1 (stereo unspecified)	none (no result: SRC3 TRFRET art, SRC1 TRFRET art)
Cc1ccc(-c2csc(NC(=O)c3cccc(S(=O)(=O)N4CCN(C)CC4)c3)n2)cc1	none
Nc1nc(-c2c[nH]c3ccccc23)cs1	PPARg SRC-1 ag 20, PPARg SRC3 recr 36 (no result: SRC3 TRFRET art, SRC1 TRFRET art) | PPARg SRC2 conf 22 | PPARg SRC1 conf inactive | PPARg SRC3 conf inactive
CNc1cnn(-c2ccc(C)cc2)c(=O)c1Cl	none (no result: SRC3 TRFRET art, SRC1 TRFRET art)
COC(=O)c1[nH]c2ccc(Br)cc2c1NC(=O)CN1CCCc2ccccc21	PPARg SRC-2 ag 42, TR-FRET SRC-2 ct 2282, PPARg SRC-1 ag 32, PPARg SRC3 recr 50 (no result: SRC3 TRFRET art, SRC1 TRFRET art) | PPARg SRC2 conf inactive | PPARg SRC1 conf inactive | PPARg SRC3 conf inactive
COc1ccc(Nc2cc(C)c3ccccc3n2)cc1	none
COc1ccccc1-c1nnc(SC2CCc3ccccc3NC2=O)s1 (stereo unspecified)	PPARg SRC-2 ag 69, TR-FRET SRC-2 ct 2323, PPARg SRC-1 ag 31, PPARg SRC3 recr 42 (no result: SRC3 TRFRET art, SRC1 TRFRET art) | PPARg SRC2 conf 49 | PPARg SRC1 conf 39 | PPARg SRC3 conf 33
CC(C)OCCCNC(=O)c1ccc2c(c1)ncn2C1CCCC1	none
CCOc1ccc(CNC(=O)c2ccc(Sc3ccc(C)cc3)c(NC(C)=O)c2)cc1	none
CCCC1O[C@@H]2CC3C4CCC5=CC(=O)C=C[C@]5(C)C4C(OC(C)=O)C[C@]3(C)[C@]2(C(=O)COC(C)=O)O1 (stereo partly specified)	PPARg SRC-2 ag 38, PPARg SRC-1 ag 60, PPARg SRC3 recr 47 (no result: SRC3 TRFRET art, SRC1 TRFRET art) | PPARg SRC2 conf 42 | PPARg SRC1 conf 49 | PPARg SRC3 conf 48
CN1/C(=C\C(=O)COC(=O)CNC(=O)c2ccccc2F)C(C)(C)c2ccccc21	none
CN(C)N=C1c2cc(S(=O)(=O)N3CCOCC3)ccc2-c2ccc(S(=O)(=O)N3CCOCC3)cc21	none
Cc1ccc(C)c(CN2C(=O)C3CCCN3c3ccc(C#N)cc32)c1 (stereo unspecified)	none (no result: SRC3 TRFRET art, SRC1 TRFRET art)
O=c1[nH]c(SCc2ccc(Cl)cc2)nc2ccsc12	none
CCOC(=O)N/N=C(/C)c1ccc(N2C(=O)C3CCCCC3C2=O)cc1 (stereo unspecified)	none
CCOC(=O)Cc1csc(NC(=O)CSc2nc(-c3ccccc3)c(C#N)c(=O)[nH]2)n1	none
ClCc1csc(-c2ccccc2Cl)n1	SRC3 TRFRET art 2168, PPARg SRC-2 ag 25, TR-FRET SRC-2 ct 2108 | PPARg SRC2 conf 28 | PPARg SRC1 conf 22 | PPARg SRC3 conf inactive
COC(=O)CCc1nc2cc(Cl)ccc2n(Cc2ccccc2)c1=O	none
COCCNC(=S)N(Cc1cc2cc(C)ccc2n2nnnc12)C1CCCC1	none
CCCN1C=CC(=C/C=C(\C#N)C(=O)OCC)C=C1	none (no result: SRC3 TRFRET art, SRC1 TRFRET art)
C/C(CC(=O)NC(C)(C)C)=N\NC(N)=S	PPARg SRC-1 ag 21 | PPARg SRC2 conf inactive | PPARg SRC1 conf inactive | PPARg SRC3 conf inactive
O=C(Nc1ccc(-c2nc3ccc(NC(=O)c4cccs4)cc3[nH]2)cc1)c1cccs1	PPARg SRC-2 ag 27, PPARg SRC-1 ag 21 (no result: SRC3 TRFRET art, SRC1 TRFRET art) | PPARg SRC2 conf inactive | PPARg SRC1 conf inactive | PPARg SRC3 conf inactive
CCOC(=O)CC(=O)CSc1ncnc2c1oc1ccccc12	PPARg SRC-2 ag 87, TR-FRET SRC-2 ct 3929, PPARg SRC-1 ag 96, PPARg SRC3 recr 138 (no result: SRC3 TRFRET art, SRC1 TRFRET art) | PPARg SRC2 conf 55 | PPARg SRC1 conf 36 | PPARg SRC3 conf 37
Cc1cc2cc(CNC(=O)c3ccc(S(=O)(=O)N4CCCC4)cc3)ccc2n1C	PPARg SRC-2 ag 83, TR-FRET SRC-2 ct 5041, PPARg SRC-1 ag 60, PPARg SRC3 recr 88 (no result: SRC3 TRFRET art, SRC1 TRFRET art) | PPARg SRC2 conf 100 | PPARg SRC1 conf 84 | PPARg SRC3 conf 59

Compound activity deposited in PubChem BioAssay by The Scripps Research Institute Molecular Screening Center.
